PubChem BioAssay (NCI)
Compounds without any hit were thinned out: in the full panel of roughly 79,000, 15% have a hit. Activity calls are given as the source filed them. Rule as the data show it: active = growth inhibition above about 70%; inactive = the rest.

Legend:
[1] = NCI Yeast Anticancer Drug Screen. Data for the rad52 strain (AID 147);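 also: 0% = growth of vehicle-treated control cultures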; conditions: S. cerevisiae rad52 mutant growth inhibition, stronger effect = higher value
Outline: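 Yeast strain carrying a DNA damage repair alteration was exposed to test compounds. Growth inhibition was measured relative to vehicle-treated controls.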

[2] = NCI Yeast Anticancer Drug Screen. Data for the wt1 strain (AID 149);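 also: 0% = growth of vehicle-treated wt1 cultures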; conditions: S. cerevisiae wt1 strain (SPY 50644) growth inhibition, stronger effect = higher value
Outline: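 Using yeast strain wt1, compound-induced growth inhibition was determined against vehicle-treated cultures.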

[3] = NCI Yeast Anticancer Drug Screen. Data for the rad50EPP+ strain (AID 151);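 also: 0% = growth of vehicle-treated control cultures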; conditions: S. cerevisiae rad50 mutant strain, stronger effect = higher value
Outline: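 Yeast strain carrying rad50 alteration (rad50EPP+) exposed to compounds; growth inhibition measured relative to vehicle-treated controls.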

[4] = NCI Yeast Anticancer Drug Screen. Data for the mgt1 strain (AID 153); conditions: S. cerevisiae mgt1 mutant growth inhibition, stronger effect = higher value
Outline: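 Yeast mgt1 strain (DNA repair/cell-cycle alteration panel) exposed to compounds; growth inhibition measured relative to vehicle-treated controls.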

[5] = NCI Yeast Anticancer Drug Screen. Data for the rad50 strain (AID 155);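 also: 0% = growth of vehicle-only cultures of the same strain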; conditions: S. cerevisiae rad50 strain growth inhibition, stronger effect = higher value
Outline: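 Relative growth inhibition (compound vs vehicle) was measured in yeast with a defined repair-gene alteration.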

[6] = NCI Yeast Anticancer Drug Screen. Data for the mec2-1 strain (AID 157); conditions: S. cerevisiae mec2-1 strain, stronger effect = higher value
Outline: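 mec2-1 yeast strain, carrying an alteration in DNA damage repair or cell cycle control, was exposed to compounds; growth inhibition was measured relative to vehicle-treated controls.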

[7] = NCI Yeast Anticancer Drug Screen. Data for the rad14 strain (AID 159);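 also: 0% = growth of vehicle-treated control cultures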; conditions: S. cerevisiae rad14 strain growth inhibition, stronger effect = higher value
Outline: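 Screen for anticancer potential: a yeast strain altered in DNA damage repair is grown with compound, and reduced growth is quantified against vehicle controls.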

[8] = NCI Yeast Anticancer Drug Screen. Data for the sgs1 mgt1 strain (AID 161);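 also: 0% = growth of cultures given vehicle only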; conditions: S. cerevisiae sgs1 mgt1 strain, stronger effect = higher value
Outline: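 This yeast growth screen uses a strain with defined DNA-repair lesions; compound-treated growth is compared with vehicle-treated growth.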

[9] = NCI Yeast Anticancer Drug Screen. Data for the CLN2oe strain (AID 163);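 also: 0% = growth of vehicle-only control cultures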; conditions: S. cerevisiae CLN2oe strain, stronger effect = higher value
Outline: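 Yeast cells carrying a defined cell-cycle control alteration were exposed to test compounds. Growth inhibition was scored against vehicle-treated control cultures.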

[10] = NCI Yeast Anticancer Drug Screen. Data for the cln2 rad14 strain (AID 165);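 also: 0% = growth equal to vehicle treated cultures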; conditions: S. cerevisiae cln2 rad14 strain, stronger effect = higher value
Outline: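 Yeast carrying cln2 and rad14 alterations (cell cycle control and DNA damage repair) were exposed to compounds. Growth inhibition was measured against vehicle-treated controls.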

[11] = NCI Yeast Anticancer Drug Screen. Data for the bub3 strain (AID 167); conditions: S. cerevisiae bub3 mutant strain, stronger effect = higher value
Outline: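 Screening used yeast with an engineered genetic alteration affecting cell cycle control. Compound-exposed cultures were compared with vehicle cultures, and reduced growth was taken as inhibition.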

[12] = NCI Yeast Anticancer Drug Screen. Data for the wt2 strain (AID 169);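 also: 0% = growth of vehicle-treated yeast cultures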; conditions: S. cerevisiae wt2 strain growth inhibition, stronger effect = higher value
Outline: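 Yeast cells were exposed to test compounds, and growth inhibition was measured relative to vehicle-treated controls.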

[13] = NCI Yeast Anticancer Drug Screen. Data for the mlh1 strain (AID 171);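 also: 0% = growth of vehicle-treated control cultures of the same strain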; conditions: S. cerevisiae mlh1 strain growth inhibition, stronger effect = higher value
Outline: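 Yeast carrying a defined genetic alteration in DNA damage repair or cell cycle control were exposed to test compounds. Growth inhibition was measured relative to vehicle-treated controls.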

[14] = NCI Yeast Anticancer Drug Screen. Data for the sgs1 strain (AID 173);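 also: 0% = growth of vehicle-only control cultures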; conditions: S. cerevisiae sgs1 mutant, stronger effect = higher value
Outline: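 Yeast mutant strains carrying defined defects in DNA damage repair or cell cycle control were exposed to test compounds. Growth inhibition was scored against vehicle-treated controls.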

[15] = NCI Yeast Anticancer Drug Screen. Data for the mlh1 rad18 strain (AID 175); conditions: S. cerevisiae mlh1 rad18 strain growth inhibition, stronger effect = higher value
Outline: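 Growth inhibition of the yeast strain was measured after compound exposure and expressed relative to vehicle-treated controls. The strain carries defined defects in DNA damage repair.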

[16] = NCI Yeast Anticancer Drug Screen. Data for the rad18 strain (AID 177); conditions: S. cerevisiae rad18 mutant growth inhibition, stronger effect = higher value
Outline: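 Yeast carrying a defined DNA damage repair alteration were exposed to compounds. Growth inhibition was expressed relative to vehicle-treated controls.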

[17] = at 5.0 µM (retest, dose inferred, filed as 0.5)
[18] = at 50.0 µM (retest, dose inferred, filed as 5.0)

Measured: growth inhibition

COc1ccc(C(C#N)=C2C=CC(=NO)C=C2)cc1
active: [1]; at 11.0 µM 89% | [1]; at 33.0 µM 96% | [1]; at 100.0 µM 96% | [2]; at 33.0 µM 96% | [2]; at 100.0 µM 97% | [3]; at 3.7 µM 70% | [3]; at 11.0 µM 90% | [3]; at 33.0 µM 93% | [3]; at 100.0 µM 93% | [4]; at 11.0 µM 88% | [4]; at 33.0 µM 97% | [4]; at 100.0 µM 91% | [5]; at 11.0 µM 81% | [5]; at 33.0 µM 96% | [5]; at 100.0 µM 95% | [6]; at 11.0 µM 96% | [6]; at 33.0 µM 97% | [6]; at 50.0 µM 88.2% | [6]; at 100.0 µM 98% | [7]; at 11.0 µM 83% | [7]; at 33.0 µM 96% | [7]; at 100.0 µM 82% | [8]; [18] 79% | [8]; at 50.0 µM 87.7% | [11]; [18] 82% | [11]; at 50.0 µM 85.8% | [11]; at 100.0 µM 72% | [12]; at 11.0 µM 84% | [12]; at 33.0 µM 99% | [12]; at 100.0 µM 99% | [13]; at 33.0 µM 97% | [13]; at 100.0 µM 95% | [14]; at 11.0 µM 87% | [14]; at 33.0 µM 99% | [14]; at 100.0 µM 98% | [15]; [18] 85% | [15]; at 50.0 µM 91.5% | [16]; at 11.0 µM 90% | [16]; at 33.0 µM 97% | [16]; at 100.0 µM 96%
inactive: [1]; at 1.2 µM 11% | [1]; at 3.7 µM 34% | [2]; at 1.2 µM -1% | [2]; at 3.7 µM -2% | [2]; at 11.0 µM 14% | [3]; at 1.2 µM 42% | [4]; at 1.2 µM 0% | [4]; at 3.7 µM 18% | [5]; at 1.2 µM 18% | [5]; at 3.7 µM 38% | [5]; [17] 23% | [5]; [18] 62% | [5]; at 50.0 µM 65.4% | [6]; at 1.2 µM 1% | [6]; at 3.7 µM 16% | [6]; [17] -2% | [6]; [18] 25% | [7]; at 1.2 µM 13% | [7]; at 3.7 µM 19% | [8]; [17] 51% | [9]; at 1.2 µM 7% | [9]; at 3.7 µM 11% | [9]; at 11.0 µM 58% | [9]; at 33.0 µM 55% | [9]; at 100.0 µM 68% | [10]; [17] 17% | [10]; [18] 41% | [10]; at 50.0 µM 60.3% | [11]; at 1.2 µM -1% | [11]; at 3.7 µM 7% | [11]; [17] 24% | [11]; at 11.0 µM 22% | [11]; at 33.0 µM 42% | [12]; at 1.2 µM -9% | [12]; at 3.7 µM 42% | [13]; at 1.2 µM 8% | [13]; at 3.7 µM 29% | [13]; at 11.0 µM 66% | [14]; at 1.2 µM 5% | [14]; at 3.7 µM 32% | [15]; [17] 48% | [16]; at 1.2 µM 11% | [16]; at 3.7 µM 38%
